# Test results published in PubChem BioAssay AID624298 (National Center for Advancing Translational Sciences (NCATS), 2012).
# Records with an inconclusive call do not appear. A call without a number means that no potency is given here. The source made the active and inactive calls. The call rests on the fitted dose curve; in most records, active means well fitted activation curve with a large enough effect; inconclusive means small, poorly fitted or top-dose-only effect; inactive means no such curve, though single readings can be large or run the other way.
# Assay: Activators of T cell receptors: Hit Validation
# Details: primary human leukocytes, cytokine release by HTRF, 48 h, TCR-stimulated with anti-CD3 beads; series mostly up to 46.1 µM
# How it was run: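 Primary human leukocytes incubated 48 hr with anti-CD3 beads plus compound, without co-stimulation. Secreted IL-2 quantified by HTRF (europium cryptate donor, d2 acceptor, 665 nm emission).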
# Potency means the concentration at half of the fitted maximal effect.
row,SMILES,Potency
1,O=C(O)c1ccc(NC(=O)C(c2ccccc2)c2ccccc2)cc1,inactive
2,COc1ccc(C(=O)COC(=O)c2sc(C)nc2C)cc1OC,inactive
3,CC(NC(=S)NCCN1CCOCC1)C12CC3CC(CC(C3)C1)C2 (stereo not given),inactive
4,O=C(CCCN1CCC(C(=O)c2ccc(F)cc2)CC1)c1ccc(F)cc1,inactive
5,CC1(C)Cc2cccc(OCC(=O)NCc3ccc(F)cc3)c2O1,inactive
6,C=CCNC(=S)Nc1ccc2nsnc2c1,inactive
7,O=C(Nc1nnc(-c2ccccc2)s1)c1cccc(S(=O)(=O)N2CCOCC2)c1,inactive
8,O=C(COc1ncnc2c(Cl)cc(Cl)cc12)Nc1cc([N+](=O)[O-])ccc1Cl,inactive
9,CCC(/C=C1\Sc2ccc(OC)cc2N1CCO)=C\c1sc2ccc(OC)cc2[n+]1CCO,9.96 µM (active)
10,Cc1[nH]c2ccccc2c1C(=O)COc1ccccc1F,inactive
11,CCOC(=O)c1c(C)[nH]c(C(=O)OCC(=O)Nc2ccccc2)c1C,inactive
12,O=C(COC(=O)/C=C/c1cccc(Br)c1)Nc1cccc(S(=O)(=O)NC2=NCCC2)c1,inactive
13,O=S(=O)(Nc1cc(Cl)ccc1-n1cncn1)c1ccc(F)cc1,inactive
14,CC(=O)NS(=O)(=O)c1ccc(NC(=S)NC(=O)COc2ccccc2C)cc1,14.1 µM (active)
15,O=C(O)c1ccc(OS(=O)(=O)c2cccc(C(F)(F)F)c2)cc1,inactive
16,CCOc1cc(/C=N/O)cc(Br)c1OCC(=O)NCc1ccccc1,inactive
17,O=C1N=C(O)CN1/N=C/c1ccc(-c2ccc([N+](=O)[O-])cc2)o1,inactive
18,O=C(COC(=O)C1CCN(c2ccc(C(F)(F)F)cn2)CC1)NCc1ccccc1,inactive
19,COc1ccc(NC(=O)C(c2ccccn2)N(C(C)=O)c2ccc(C)cc2)cc1 (stereo not given),inactive
20,N#Cc1ccccc1Sc1ccccc1C(=O)OCC(=O)NC12CC3CC(CC(C3)C1)C2,inactive
21,COc1cc(C)c(NC(=S)NCCCN2CCOCC2)cc1OC,inactive
22,CC(C)NS(=O)(=O)c1ccc(NC(=O)C(C)OC(=O)C2CCC2)cc1 (stereo not given),inactive
23,COc1cc(N=c2ssnc2Cl)c(OC)cc1Cl,inactive
24,COc1cc2c(cc1O)CCN(C(=O)CSc1nncn1C)[C@@H]2C,inactive
25,O=S(=O)(c1ccc(=S)[nH]c1)N1CCCCCC1,inactive
26,CCN1CNC(=S)N(Cc2ccccc2)C1,inactive
27,O=C(CCCN=C1NS(=O)(=O)c2ccccc21)Nc1ccc(Cl)cc1,inactive
28,CCN(CC(=O)Nc1c(F)cccc1F)C(=O)C1CCN(S(=O)(=O)c2ccccc2C(=O)OC)CC1,inactive
29,Cc1n[nH]c(C)c1S(=O)(=O)N1CCCC(C(=O)Nc2nccs2)C1 (stereo not given),inactive
30,CCCCN1CCC(COC(=O)c2cc(Cl)c(N)c3c2OCCO3)CC1,inactive
